Among the data in PubChem BioAssay are growth inhibition, inhibition and outcome values, retold here.

Values without a mark were called inactive. For some of these results: Entries with a potency or affinity are not part of this list. Activity calls are given as the source filed them. Unless noted, how the calls were made is not given here.

Broadly, the inhibition is the drop in the measured response relative to a control, in per cent.

Assay [1] can be described thus: antimalarial activity against Dd2 strain (AID 2302;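 active means growth inhibition above 50% at the single 2 µM test dose, taken to imply half-maximal potency below 2 µM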;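 further: 0% = DMSO untreated growth and 100% = chloroquine plus artemisinin killed control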). The conditions noted are these: P. falciparum Dd2 in RBCs, LDH growth readout, 72 h; at 2 µM; hits give high values.
Assay [2] can be described thus: human hepatoma cell viability loss – ATP luminescence, cytotoxicity control for P. falciparum antimalarial project, primary screen (AID 2303;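 active means inhibition above 50%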;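 further: 0% = DMSO wells and 100% = digitonin-killed cells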). The conditions noted are these: HepG2 viability, 24-48 h, at 10 µM, hits give high values.
Assay [3] deals with L-lactate dehydrogenase (Plasmodium falciparum (isolate CDC / Honduras)) (UniProt Q27743). As to the kind of experiment: PfLDH activity inhibition – cell lysate, 3D7 strain, counter-screen for P. falciparum growth inhibition project (AID 2304).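 Further: 0% = vehicle and 100% = reference inhibitor.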 The conditions noted are these: P. falciparum 3D7 crude extract, LDH APAD/NBT absorbance; at 2 µM; hits give high values. (In general: The purpose of a counterscreen is to sort out artefacts and off-target activity.)
L-lactate dehydrogenase (Plasmodium falciparum (isolate CDC / Honduras)), sequence (Q27743 whole entry, looked up): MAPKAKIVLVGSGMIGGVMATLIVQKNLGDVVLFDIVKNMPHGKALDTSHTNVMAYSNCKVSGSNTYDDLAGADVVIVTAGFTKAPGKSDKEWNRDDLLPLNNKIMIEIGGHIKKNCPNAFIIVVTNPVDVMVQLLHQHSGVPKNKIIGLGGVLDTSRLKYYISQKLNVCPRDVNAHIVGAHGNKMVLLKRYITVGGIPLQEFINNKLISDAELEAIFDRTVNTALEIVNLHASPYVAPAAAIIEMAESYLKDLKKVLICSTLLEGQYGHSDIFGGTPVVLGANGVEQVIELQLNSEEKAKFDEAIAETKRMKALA

The nature of assay [4]: inhibition of 3D7 malaria parasite growth – strain 3D7 (AID 2306).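 Further: 0% = DMSO wells and 100% = chloroquine plus artemisinin control wells.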 The conditions noted are these: P. falciparum 3D7 erythrocytic growth, LDH absorbance, 72 h; at 2 µM; hits give high values.
For assay [5], the target named is Calcium-dependent protein kinase 1 (Plasmodium falciparum (isolate 3D7)) (UniProt P62344). The assay can be described thus: PfCDPK1 kinase inhibitors, biochemical, TCAMS library (AID 1159585; cut-off not given, nearly all actives have IC50 up to about 0.98 µM;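 further: inhibitors leave more ATP so luminescence rises with inhibition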). The conditions noted are these: recombinant PfCDPK1, Kinase-Glo ATP depletion luminescence. Background: In Kinase-Glo more light means more ATP remaining.
Calcium-dependent protein kinase 1 (Plasmodium falciparum (isolate 3D7)), sequence (P62344 whole entry, looked up): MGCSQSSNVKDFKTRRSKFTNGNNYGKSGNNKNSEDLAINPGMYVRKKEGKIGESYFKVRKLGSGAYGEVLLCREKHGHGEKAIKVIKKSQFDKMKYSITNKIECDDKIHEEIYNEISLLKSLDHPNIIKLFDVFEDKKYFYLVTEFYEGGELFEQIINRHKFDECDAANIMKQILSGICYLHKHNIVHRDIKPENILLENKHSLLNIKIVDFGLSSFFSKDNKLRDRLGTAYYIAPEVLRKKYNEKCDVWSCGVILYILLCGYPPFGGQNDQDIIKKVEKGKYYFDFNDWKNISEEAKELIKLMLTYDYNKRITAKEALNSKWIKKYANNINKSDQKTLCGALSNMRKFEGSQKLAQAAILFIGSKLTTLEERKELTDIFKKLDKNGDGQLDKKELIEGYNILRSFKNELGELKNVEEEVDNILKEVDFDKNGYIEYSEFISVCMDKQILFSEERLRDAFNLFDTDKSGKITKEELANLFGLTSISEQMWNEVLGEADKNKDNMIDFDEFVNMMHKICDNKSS
Assay [6] deals with Plasmodium falciparum protein kinase 6 (PK6, PF3D7_1337100) (UniProt Q8IDW1). As to the kind of experiment: PfPK6 kinase inhibitors, biochemical, TCAMS library (AID 1159586). The conditions noted are these: recombinant PfPK6, Kinase-Glo ATP depletion luminescence.
Plasmodium falciparum protein kinase 6 (PK6, PF3D7_1337100), sequence (Q8IDW1 1-305): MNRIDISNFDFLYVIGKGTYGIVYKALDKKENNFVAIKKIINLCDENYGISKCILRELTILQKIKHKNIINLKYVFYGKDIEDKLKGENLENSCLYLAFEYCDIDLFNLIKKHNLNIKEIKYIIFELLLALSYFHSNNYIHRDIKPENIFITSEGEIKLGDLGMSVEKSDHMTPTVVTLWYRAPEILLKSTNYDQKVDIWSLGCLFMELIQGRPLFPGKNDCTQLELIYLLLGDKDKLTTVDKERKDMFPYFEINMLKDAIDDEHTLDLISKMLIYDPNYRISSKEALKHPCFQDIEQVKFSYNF
In assay [7] the target is Protein kinase 7 (PK7), Plasmodium falciparum 3D7 (PF3D7_0213400) (UniProt Q7YTF7). The assay can be described thus: inhibition of Plasmodium PK7 catalytic activity – biochemical, TCAMS antimalarial set, Kinase-Glo luminescence (AID 1159587). The conditions noted are these: recombinant PfPK7, Kinase-Glo ATP depletion luminescence.
Protein kinase 7 (PK7), Plasmodium falciparum 3D7 (PF3D7_0213400), sequence (Q7YTF7 1-343): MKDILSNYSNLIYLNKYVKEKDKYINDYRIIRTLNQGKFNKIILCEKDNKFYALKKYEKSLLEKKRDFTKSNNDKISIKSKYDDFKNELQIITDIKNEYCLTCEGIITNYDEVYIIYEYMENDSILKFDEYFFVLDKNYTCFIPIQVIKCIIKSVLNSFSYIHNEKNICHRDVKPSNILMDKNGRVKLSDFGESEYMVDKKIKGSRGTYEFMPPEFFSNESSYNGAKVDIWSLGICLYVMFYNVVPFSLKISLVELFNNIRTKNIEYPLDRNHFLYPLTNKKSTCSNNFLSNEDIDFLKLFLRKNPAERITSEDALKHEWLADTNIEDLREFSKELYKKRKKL
The target in assay [8] is Calcium-dependent protein kinase 4 (Plasmodium falciparum (isolate 3D7)) (UniProt Q8IBS5). The assay can be described thus: PfCDPK4 kinase inhibitors, biochemical, TCAMS library (AID 1159588; cut-off not given, nearly all actives have IC50 up to about 0.91 µM). The conditions noted are these: recombinant PfCDPK4, Kinase-Glo ATP depletion luminescence.
Calcium-dependent protein kinase 4 (Plasmodium falciparum (isolate 3D7)), sequence (Q8IBS5 whole entry, looked up): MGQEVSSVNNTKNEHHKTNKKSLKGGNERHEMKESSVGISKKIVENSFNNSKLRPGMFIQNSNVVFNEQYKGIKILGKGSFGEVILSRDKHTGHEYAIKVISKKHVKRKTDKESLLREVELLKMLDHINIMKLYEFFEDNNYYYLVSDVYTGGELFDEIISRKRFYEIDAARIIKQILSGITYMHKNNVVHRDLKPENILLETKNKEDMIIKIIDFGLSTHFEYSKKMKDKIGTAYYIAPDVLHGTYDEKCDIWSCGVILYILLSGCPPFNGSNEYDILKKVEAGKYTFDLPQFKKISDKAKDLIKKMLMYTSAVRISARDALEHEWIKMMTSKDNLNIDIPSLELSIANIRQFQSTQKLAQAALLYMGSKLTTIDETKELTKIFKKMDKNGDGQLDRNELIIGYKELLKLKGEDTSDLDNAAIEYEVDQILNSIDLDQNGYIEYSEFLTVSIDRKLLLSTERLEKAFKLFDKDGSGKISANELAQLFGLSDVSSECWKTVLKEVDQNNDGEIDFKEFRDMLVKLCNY

For `CS(=O)(=O)c1cccc(-c2cnc(N)c3cc(-c4cccc(F)c4)ccc23)c1`, the growth inhibition in assay [1] is 13%; in assay [4] it was 97% (active). For the same compound, the inhibition in assay [2] is 45%; in assay [3] it was 2%. The result in assay [5], in assay [6], in assay [7] and in assay [8] was inactive.
For the compound `Cc1cccc(CC(N)=NCCCCCCN=C(N)Cc2cccc(C)c2)c1`, the growth inhibition in assay [1] and in assay [4] was 97% (active) in each case. Further, the inhibition in assay [2] is 12%; in assay [3] it was 3%. The result in assay [5], in assay [6], in assay [7] and in assay [8] was inactive.
For the compound `Cc1ccc(S(=O)(=O)n2cc(-c3ccnc(N)c3)c3cc(Br)cnc32)cc1`, the growth inhibition in assay [1] was 31%; in assay [4] it was 98% (active). Also, the inhibition was 8% in assay [2] and 1% in assay [3]. Besides, the result in assay [5], in assay [6], in assay [7] and in assay [8] was inactive.
With `CCN(CC)CCNC(=O)c1ccc(NC(=O)c2cc3c(C)nn(-c4ccc(Cl)cc4)c3s2)cc1`, the values for the growth inhibition in assay [1] and in assay [4] were 78% (active) and 95% (active), respectively. Further, the inhibition in assay [2] was 24%; in assay [3] it was -2%. Further, the outcome in assay [5], in assay [6], in assay [7] and in assay [8] was inactive.
As for `Nc1nc(-c2ccc3c(Nc4ccc(F)c(Cl)c4)ccnc3c2)cs1`, the figures for the growth inhibition in assay [1] and in assay [4] were 88% (active) and 100% (active), respectively. Also, the values for the inhibition in assay [2] and in assay [3] were 13% and 0%, respectively. In addition, the result in assay [5], in assay [6], in assay [7] and in assay [8] was inactive.
For the compound `c1ccc(C2=NN=C(c3ccccn3)[C@H]3[C@H]4C[C@@H]([C@@H]23)[C@@H]2[C@H]4[C@H]3C[C@@H]2c2ccccc23)nc1`, the growth inhibition in assay [1] was 77% (active); in assay [4] it was 98% (active). For the same compound, the inhibition was 39% in assay [2] and -3% in assay [3]. The result in assay [5], in assay [6], in assay [7] and in assay [8] was inactive.
For `Cc1ccc2nc(C)cc(NN=Cc3cccc(Cl)c3)c2c1`, the growth inhibition in assay [1] was 98% (active); in assay [4] it was 102% (active). For the same compound, the inhibition was 12% in assay [2] and 2% in assay [3]. Besides, the outcome in assay [5], in assay [6], in assay [7] and in assay [8] was inactive.
For `COc1cc(NC(=O)c2ccc(-c3ccc(C(C)=O)cc3)s2)ccc1OCCN1CCCC1`, the figures for the growth inhibition in assay [1] and in assay [4] were 63% (active) and 100% (active), respectively. The inhibition in assay [2] is 31%; in assay [3], 3%. The result in assay [5], in assay [6], in assay [7] and in assay [8] was inactive.
`O=C1COc2cc(Cl)c(CNC3CCN(CCc4ccnc5c(F)cc(F)cc45)CC3)nc2N1`: the growth inhibition in assay [1] is 49%; in assay [4] it was 98% (active). Besides, the inhibition in assay [2] was 96% (active); in assay [3], -2%. The outcome in assay [5], in assay [6], in assay [7] and in assay [8] was inactive.
In the case of `O=C(Nc1ccc(Cl)cc1C(=O)Nc1cccc(F)c1)c1ccc([N+](=O)[O-])cc1`, the growth inhibition in assay [1] is 54% (active); in assay [4], 89% (active). Moreover, the inhibition is 10% in assay [2] and 0% in assay [3]. The result in assay [5], in assay [6], in assay [7] and in assay [8] was inactive.
As to `CCCCCc1cc(OC(C)=O)c2c(c1)OC(C)(C)C=C2C1=CCN(Cc2ccccc2)CC1`, the growth inhibition in assay [1] is 88% (active); in assay [4], 97% (active). Further, the inhibition was 14% in assay [2] and -3% in assay [3]. For the same compound, the result in assay [5], in assay [6], in assay [7] and in assay [8] was inactive.
For `CN(C)CCN(C)Cc1ccc(-c2cccc(NC(=O)c3cccc(C#N)c3)c2)cc1`, the values for the growth inhibition in assay [1] and in assay [4] were 11% and 94% (active), respectively. In addition, the inhibition in assay [2] is 23%; in assay [3], -4%. For the same compound, the result in assay [5], in assay [6], in assay [7] and in assay [8] was inactive.
In the case of `N#Cc1ccc(-n2cc(C(=O)Nc3ccc4c(c3)CCN(C3CCC3)CC4)c(C(F)(F)F)n2)cc1`, the growth inhibition in assay [1] was 99% (active); in assay [4] it was 102% (active). Also, the inhibition in assay [2] was 37%; in assay [3], -2%. Besides, the result in assay [5], in assay [6], in assay [7] and in assay [8] was inactive.
As for `CCN1CCN(Cc2ccc(NC(=O)c3cc4ccc5cccnc5c4[nH]3)cc2)CC1`, the growth inhibition in assay [1] was 97% (active); in assay [4], 100% (active). In addition, the inhibition in assay [2] and in assay [3] was -3% in each case. In addition, the result in assay [5], in assay [6], in assay [7] and in assay [8] was inactive.
With `Nc1nc(N)c2c(ccc3c2ccn3Cc2ccc(F)cc2)n1`, the growth inhibition in assay [1] is 96% (active); in assay [4], 97% (active). In addition, the figures for the inhibition in assay [2] and in assay [3] were 66% (active) and 1%, respectively. Besides, the outcome in assay [5], in assay [6], in assay [7] and in assay [8] was inactive.
With `O=C(Nc1ccc(N2CCCN(Cc3cccc(F)c3)CC2)cc1)c1cccs1`, the growth inhibition in assay [1] and in assay [4] was 96% (active) throughout. Besides, the inhibition in assay [2] was 2%; in assay [3], 0%. The result in assay [5], in assay [6], in assay [7] and in assay [8] was inactive.
Turning to `CC(=O)Nc1ncc(C(=O)Nc2ccc(-c3cccc(-c4nc5ccc(F)cc5[nH]4)c3)cc2)s1`, the growth inhibition in assay [1] was 85% (active); in assay [4], 102% (active). For the same compound, the inhibition in assay [2] is 47%; in assay [3], -3%. The result in assay [5], in assay [6], in assay [7] and in assay [8] was inactive.
For `CCOc1ccc(C2CCN(CCCCNC(=O)c3ccc(NC(=O)c4ccc(Cl)cc4)cc3)CC2)c(Cl)c1`, the growth inhibition in assay [1] was 96% (active); in assay [4], 101% (active). Also, the inhibition in assay [2] is 32%; in assay [3], -2%. Besides, the outcome in assay [5], in assay [6], in assay [7] and in assay [8] was inactive.
With `Cc1cc(NC(=O)Nc2cccc(Cl)c2Cl)c2ccccc2n1`, the growth inhibition in assay [1] is 25%; in assay [4], 96% (active). Also, the inhibition is -5% in assay [2] and 1% in assay [3]. Moreover, the result in assay [5], in assay [6], in assay [7] and in assay [8] was inactive.
Turning to `OCC1CCN(Cc2cccc(C#Cc3cc4ncnc(Nc5ccc(OCc6cccc(F)c6)c(Cl)c5)c4s3)n2)CC1`, the growth inhibition in assay [1] was 95% (active); in assay [4], 99% (active). Moreover, the inhibition in assay [2] is 41%; in assay [3], 1%. Further, the outcome in assay [5], in assay [6], in assay [7] and in assay [8] was inactive.
